The text below walks through data of PubChem BioAssay (NCI).

The panel holds about 83,000 compounds, 20% with a hit somewhere; the sample as a whole holds those more often.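 Growth was measured after 48 h exposure to one concentration of compound in 96-well plates. Values under 10 count as active.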 Unmarked numbers belong to inactive results. Active and inactive are the calls of the source.

Among the test systems are HT29 colon; SNB-75 CNS; SNB-19 CNS; U251 CNS; PC-3 prostate; SK-MEL-5 melanoma; UACC-62 melanoma; LOX IMVI melanoma; SK-MEL-28 melanoma; SK-MEL-2 melanoma; SN12C renal; UO-31 renal; TK-10 renal; ACHN renal; CAKI-1 renal; A498 renal; CCRF-CEM leukemia; MOLT-4 leukemia; SR leukemia.
Holding throughout (assay): NCI-60 one-dose screen, 48 h (100 = growth as untreated, 0 = no growth, -100 = all killed)
Conditions in all cases: 10 µM

For the compound `CSc1nn(-c2ccccc2)c2ncnc(Oc3ccccc3)c12`, the growth is 87.3% in the experiment on HT29 colon; 70.1% in the experiment on SNB-75 CNS; 93.9% with SNB-19 CNS; 86% in the experiment on U251 CNS; 98% in the experiment on PC-3 prostate; 97% in the experiment on SK-MEL-5 melanoma. Moreover, the growth in the experiment on UACC-62 melanoma is 101%; in the experiment with LOX IMVI melanoma, 98.4%; in the experiment with SK-MEL-28 melanoma, 111%; in the experiment with SK-MEL-2 melanoma, 80.6%; with SN12C renal, 86.2%; in the experiment on UO-31 renal it was 7.79% (active). For the same compound, the growth in the experiment on TK-10 renal was 106%; with ACHN renal it was 106%; in the experiment on CAKI-1 renal, 88.7%; in the experiment with A498 renal, 138%; in the experiment with CCRF-CEM leukemia it was 89.6%; in the experiment on MOLT-4 leukemia, 97.3%. The growth in the experiment on SR leukemia was 84%.

With `O=C(Nc1cccc(-n2cc(-c3ccncc3)c(-c3cc(O)cc(Cl)c3)n2)c1)Nc1ccc(Cl)c(C(F)(F)F)c1`, the growth in the experiment with HT29 colon is 35.3%; in the experiment on SNB-75 CNS it was 24.1%; with SNB-19 CNS, 44.5%; in the experiment with U251 CNS, -26.5% (active); in the experiment on PC-3 prostate, 5.34% (active); in the experiment on SK-MEL-5 melanoma it was 23.8%. Besides, the growth is -1.44% (active) in the experiment on UACC-62 melanoma; 2.08% (active) in the experiment with LOX IMVI melanoma; -13.5% (active) in the experiment on SK-MEL-28 melanoma; -37.9% (active) in the experiment on SK-MEL-2 melanoma; 34.6% with SN12C renal; 18.5% in the experiment on UO-31 renal. Moreover, the growth in the experiment on TK-10 renal is 25.9%; in the experiment on ACHN renal it was 21.3%; with CAKI-1 renal, 29.1%; in the experiment on A498 renal, 21.5%; in the experiment on CCRF-CEM leukemia, 9.31% (active); in the experiment on MOLT-4 leukemia it was -18% (active). Further, in the experiment on SR leukemia, the growth is -30.6% (active).

In the case of `CCCC#CCN(CC)CC`, the growth was 104% in the experiment on HT29 colon; 97.1% with SNB-75 CNS; 100% in the experiment on SNB-19 CNS; 91.2% with U251 CNS; 86% with PC-3 prostate; 104% with SK-MEL-5 melanoma. For the same compound, the growth in the experiment on UACC-62 melanoma is 99.1%; with LOX IMVI melanoma, 102%; in the experiment with SK-MEL-28 melanoma it was 108%; in the experiment on SK-MEL-2 melanoma it was 114%; in the experiment on SN12C renal, 95.8%; in the experiment with UO-31 renal it was 83.5%. Further, the growth in the experiment on TK-10 renal was 99.2%; with ACHN renal it was 106%; with CAKI-1 renal it was 88.2%; in the experiment with A498 renal it was 105%; with CCRF-CEM leukemia, 95%; with MOLT-4 leukemia it was 109%. Further, the growth in the experiment on SR leukemia is 101%.

Take `COc1ccc(OC)c(NC(=O)c2sc3nc4c(cc3c2N)C(=O)CCC4)c1`: the growth in the experiment with HT29 colon was 106%; in the experiment on SNB-75 CNS, 87.2%; in the experiment with SNB-19 CNS it was 82.2%; with U251 CNS, 94.5%; in the experiment on PC-3 prostate, 80.4%; in the experiment on SK-MEL-5 melanoma, 66%. Besides, the growth is 75.3% in the experiment with UACC-62 melanoma; 90.8% in the experiment on LOX IMVI melanoma; 83.7% with SK-MEL-28 melanoma; 94.1% in the experiment on SK-MEL-2 melanoma; 95.5% in the experiment on SN12C renal; 84.7% in the experiment with UO-31 renal. In addition, the growth was 98% with TK-10 renal; 106% in the experiment on ACHN renal; 86.3% with CAKI-1 renal; 3.5% (active) with A498 renal; 84.4% in the experiment with CCRF-CEM leukemia; 93.1% in the experiment on MOLT-4 leukemia. For the same compound, in the experiment with SR leukemia, the growth was 73.7%.

For `O=C1/C(=C\c2ccccc2)CN(C(=O)c2ccccc2F)C/C1=C\c1ccccc1`, the growth in the experiment with HT29 colon is -46.7% (active); in the experiment with SNB-75 CNS, 53.5%; in the experiment on SNB-19 CNS, 51%; with U251 CNS it was -36% (active); in the experiment on PC-3 prostate, 8.54% (active); with SK-MEL-5 melanoma it was -48.6% (active). In addition, the growth in the experiment on UACC-62 melanoma was -17.4% (active); with LOX IMVI melanoma it was -86% (active); in the experiment on SK-MEL-28 melanoma, -56.7% (active); with SK-MEL-2 melanoma, 54.8%; with SN12C renal, 6.12% (active); with UO-31 renal it was 12.4%. Moreover, the growth was 53.8% with TK-10 renal; -3.34% (active) in the experiment on ACHN renal; 30.4% in the experiment on CAKI-1 renal; 45% in the experiment on A498 renal; -7.33% (active) in the experiment with CCRF-CEM leukemia; -4.02% (active) with MOLT-4 leukemia. Further, the growth in the experiment with SR leukemia was -35.1% (active).

On to `CCOCC(=O)C(C#N)c1ccc(Cl)c(Cl)c1` (stereo unspecified), for which the growth is 104% with HT29 colon; 78.2% with SNB-75 CNS; 107% in the experiment on SNB-19 CNS; 94.7% with U251 CNS; 87% in the experiment with PC-3 prostate; 96% in the experiment with SK-MEL-5 melanoma. Also, the growth in the experiment with UACC-62 melanoma is 95.4%; in the experiment with LOX IMVI melanoma, 100%; with SK-MEL-28 melanoma it was 100%; with SK-MEL-2 melanoma, 115%; with SN12C renal, 97.8%; with UO-31 renal, 82.8%. Moreover, the growth in the experiment on TK-10 renal is 105%; with ACHN renal, 91.3%; in the experiment with CAKI-1 renal, 90%; with A498 renal it was 91.6%; with CCRF-CEM leukemia, 86.8%; in the experiment on MOLT-4 leukemia it was 101%. Further, the growth with SR leukemia is 88.2%.

In the case of `COc1cc(Nc2ncnc(Nc3ccc4c(n3)NC(=O)C(C)(C)O4)n2)cc(OC)c1OC`, the growth with HT29 colon was -12.6% (active); with SNB-75 CNS, -80.3% (active); in the experiment with SNB-19 CNS, 31.1%; in the experiment on U251 CNS, 15.9%; in the experiment on PC-3 prostate, 25.5%; in the experiment on SK-MEL-5 melanoma it was 48.2%. Moreover, the growth was 20.3% with UACC-62 melanoma; -27% (active) with LOX IMVI melanoma; 51.2% in the experiment with SK-MEL-28 melanoma; 46.5% in the experiment with SK-MEL-2 melanoma; 18.9% in the experiment with SN12C renal; -6.15% (active) in the experiment with UO-31 renal. For the same compound, the growth in the experiment with TK-10 renal is -36.4% (active); with ACHN renal, 14.6%; in the experiment with CAKI-1 renal it was -10.2% (active); in the experiment with A498 renal, -75.1% (active); in the experiment on CCRF-CEM leukemia, 25.1%; with MOLT-4 leukemia it was 33.9%. For the same compound, the growth in the experiment on SR leukemia is 9.18% (active).

Consider `Clc1ccc2c(NCCCNc3nccc(Nc4ccc(Br)cc4)n3)ccnc2c1`, for which the growth was -80.3% (active) in the experiment with HT29 colon; -93.9% (active) in the experiment on SNB-75 CNS; -8.34% (active) in the experiment with SNB-19 CNS; -98.3% (active) with U251 CNS; -33.4% (active) in the experiment on PC-3 prostate; -100% (active) in the experiment on SK-MEL-5 melanoma. Further, the growth in the experiment with UACC-62 melanoma was -87.9% (active); in the experiment on LOX IMVI melanoma it was -85.8% (active); in the experiment on SK-MEL-28 melanoma, -97.2% (active); in the experiment with SK-MEL-2 melanoma, -96.7% (active); in the experiment with SN12C renal, -65.1% (active); with UO-31 renal, -72.3% (active). In addition, the growth in the experiment on TK-10 renal was -90.4% (active); in the experiment with ACHN renal it was -90.6% (active); with CAKI-1 renal it was -80.4% (active); in the experiment on A498 renal, 19.6%; in the experiment with CCRF-CEM leukemia it was -24.5% (active); with MOLT-4 leukemia, -44.6% (active).
